According to ChEMBL document CHEMBL4513216, “Probing the Open Global Health Chemical Diversity Library for Multistage-Active Starting Points for Next-Generation Antimalarials” (ACS Infect Dis, 2020):
Screen size: about 68,000 compounds; about 2,700 (4%) showed an effect of 50% or more. The entries come from a sample that favours strong results as a whole.

What follows are molecules tested on Plasmodium berghei (assay: Screen against P. berghei liver stage (PbLuc), transformed with Luciferase, at 2uM). Conditions: tested at 2 uM.
Type: functional, HepG2

Row | Structure (SMILES) | INHIBITION [%]
1 | Cc1sc(-c2ccco2)nc1C(=O)N(CC1CCOC1)C1CC1 (stereo not drawn) | -33.43
2 | Cc1ccc(CCC(C)NC2CCN(C(N)=O)CC2)cc1 (stereo not drawn) | -5.43
3 | Cn1cc(CNc2ccc(F)c(N3CCCS3(=O)=O)c2)cn1 | 30.06
4 | O=C1OC2(CCN(CC3CCCO3)CC2)CN1CCc1ccccc1 (stereo not drawn) | -38.59
5 | Cc1cc(C(=O)N(C)Cc2cccs2)nc(N2CCCCC2)n1 | -14.24
6 | CC(C)NC(=O)CC1COC2(CCN(Cc3ccco3)CC2)C1 (stereo not drawn) | 43.58
7 | Cc1ccc(CN2CCC(NC(=O)c3scnc3C)CC2)cc1 | -21.72
8 | CCNC(=O)NC[C@H]1C[C@@H]2CCN1C[C@@H]2c1cc(-c2cccs2)nn1C | 60.6
9 | CC(CNC(=O)CCCc1ccccn1)c1ccsc1 (stereo not drawn) | 18.85
10 | O=C(NCCc1ccc(Cl)s1)N1CCS(=O)(=O)CC1 | -13.46
11 | Cn1ccc(CN2CCC(NC(=O)C3CCCCC3)CC2)cc1=O | -24.26
12 | Cc1cnccc1CN(C)Cc1c[nH]nc1-c1ccc(F)cc1F | 51.39
13 | CC(=O)NC(C(=O)N(C)Cc1nnc2n1CCC2)C(C)C (stereo not drawn) | -63.33
14 | Cc1cccc(NC(=O)c2nn(C3CCS(=O)(=O)C3)c3c2CCCC3)n1 (stereo not drawn) | 9.29
15 | COc1cc(C)nc(N2CCN(C(=O)COCC(F)(F)F)CC2)n1 | 51.21
16 | COc1ccc(CS(=O)(=O)CC(=O)NCC2CC2)cc1F | 29.89
17 | CC(C)Cc1noc(-c2ccc(NCc3noc(C(C)C)n3)nc2)n1 | 42.17
18 | Cc1nc2n(n1)CC(NCc1cnn(-c3ccccc3)n1)CC2 (stereo not drawn) | 24.88
19 | CS(=O)(=O)Cc1nc(CN2CCC(C(F)(F)F)CC2)cs1 | 62.51
20 | CCOC(=O)CN1C(=O)CN(S(C)(=O)=O)CCC(OC)c2ccccc21 (stereo not drawn) | 12.44
21 | CCc1nc(N2CCCN(c3ncccn3)CC2)c2cnn(C)c2n1 | 29.53
22 | CO[C@@H]1CCC[C@@H](NC(=O)C(C)(C)c2cccc(F)c2)[C@H]1O | -21.9
23 | Cc1nc(CCNC(=O)NCc2ccc(N(C)C)nc2)cs1 | -16.42
24 | CC(C)CC(=O)N1CCCC1c1cc(CO)[nH]n1 (stereo not drawn) | 31.92
25 | COc1ccc(CNCc2ccnc(N3CCCCC3)c2)cc1OC | 30.91
26 | CN(C)C[C@@H]1CCC[C@@H]2CN(c3nccc(C(F)(F)F)n3)C[C@@H]21 | 16.87
27 | CC(C)CNC(=O)CCN1C(=O)CCc2cc(F)ccc21 | 55.39

Row | Structure (SMILES) | INHIBITION [%]
28 | Cc1cc(-c2nnn(CCNS(C)(=O)=O)n2)ccc1F | 69.72
29 | Cn1cc(C(=O)N[C@@H]2CN(Cc3ccoc3)[C@@H]3CCCO[C@@H]32)cn1 | -6.61
30 | Cc1ccc(CN2CC[C@@H](NC(=O)c3cccnc3)[C@H](O)C2)s1 | -38.78
31 | N#Cc1c(N2CCN(CC3CCOC3)CC2)nc2ccccn12 (stereo not drawn) | 83.18
32 | CCc1nc(CCNC(=O)NC2CCSCC2)cs1 | 50.32
33 | CCNC(=O)C1(Cc2cc(-c3ccc(C)cc3)no2)CCCN(C)C1 (stereo not drawn) | -40.35
34 | Cc1cnc(C(=O)N2CCc3c(nc(-c4ccncc4)[nH]c3=O)C2)cn1 | 10.63
35 | CN(C)CC(=O)N1CCOCC(Cc2ccccn2)C1 (stereo not drawn) | 54.44
36 | O=C(N[C@@H]1CN(CC2CC2)[C@@H]2CCCO[C@@H]21)c1cscn1 | 17.24
37 | CCN(CC1CCOC1)C(=O)NCc1nnc2n1CCCCC2 (stereo not drawn) | 7.24
38 | Clc1cccc(N[C@H]2CCCN[C@H]2Cc2ccccc2)c1 | -34.37
39 | COCCN1CCC2(CCC1=O)CN(c1ccnc(SC)n1)CCN2C (stereo not drawn) | 1.85
40 | Cc1ccc(Oc2cc(F)ccc2O[C@@H]2CCC[C@@H](N)[C@H]2O)cc1 | 6.13
41 | Cc1noc(-c2ccnc(Oc3cccc(CN4CCCC4)c3F)c2)n1 | 43.15
42 | CSCC(=O)N1CCCC(n2ccnc2C(C)C)C1 (stereo not drawn) | -47.97
43 | CCOCCC1(CNC(=O)c2ccc(C)nc2)CCCC1 | -9.5
44 | O=C(CCc1cc2n(n1)CCN(CCCn1cccc1)C2)N1CCCC1 | 5.1
45 | O=C(Cn1nc(C(F)(F)F)c(Br)c1C1CC1)N1CCOCC1 | 6.33
46 | Cc1occc1-c1nc(NC2CCCC2)ncc1-c1ccccn1 | 11.97
47 | NCC1[C@H]2CN(Cc3ccccc3)C[C@@H]12 (stereo partly drawn) | 55.7
48 | c1ccc(C[C@H]2CN(Cc3nccs3)CC[C@@H]2OCC2CC2)cc1 | 41.79
49 | COc1ccc(CNC(C)c2cnn(C)c2)cc1OC1CCCC1 (stereo not drawn) | 51.76
50 | CN(C)CCOc1ccccc1N1CCN(C(=O)C(C)(C)C#N)CC1 | -4.91
51 | O=C(c1cc2c(s1)CCCC2)N1CCCC1Cn1cccn1 (stereo not drawn) | 1.61
52 | CC(C)N(C)S(=O)(=O)N1CCCC1CC(=O)c1cccs1 (stereo not drawn) | 2.71
53 | O=C(N[C@H]1CN2CCC1CC2)c1cc(Cn2cnc3ccccc32)[nH]n1 | 48.93
